Among the test systems are NCI-H23 lung; NCI-H226 lung; NCI-H322M lung; HOP-62 NSCLC; NCI-H460 lung; HOP-92 NSCLC; NCI-H522 lung; A549/ATCC NSCLC; 786-0 renal; COLO 205 colon; DU-145 prostate; K-562 leukemia; MALME-3M melanoma; MDA-MB-231 breast; SF-268 CNS; SF-295 CNS; SF-539 CNS; UACC-257 melanoma; M14 melanoma; RXF 393 renal.
Holding throughout (experiment): NCI-60 one-dose screen, 48 h (100 = growth as untreated, 0 = no growth, -100 = all killed)
Conditions in all cases: 10 µM unless noted

The text below walks through data of PubChem BioAssay (NCI).

Molecules are shown by their SMILES. “And” between values parts separate entries of the source, which are not always exact repeats. Identical values can stand only once. Compounds without any hit were thinned out: in the full panel of roughly 83,000, 20% have a hit.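 Step 1: grow cells in 96-well plates. Step 2: add test compound at a single concentration. Step 3: incubate 48 h. Step 4: record percent growth.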 The source made the active and inactive calls. How the source made its calls: active means growth percent below 10; inactive means the rest.

For the molecule `N#Cc1ccc(/C=C/C(=O)c2ccccc2)cc1`, the growth is 100% (inactive) and 95.2% (inactive) with NCI-H23 lung; 105% (inactive) and 107% (inactive) with NCI-H226 lung; 93.2% (inactive) and 98.2% (inactive) with NCI-H322M lung; 96.6% (inactive) and 110% (inactive) in the test with HOP-62 NSCLC; 78.7% (inactive) and 106% (inactive) in the test with NCI-H460 lung; 73.1% (inactive) and 85.7% (inactive) in the test with HOP-92 NSCLC. Besides, the growth in the test with NCI-H522 lung is 83.1% (inactive); in the test with A549/ATCC NSCLC it was 88.2% (inactive) and 98.7% (inactive); with 786-0 renal it was 102% (inactive); in the test on COLO 205 colon, 81.6% (inactive) and 113% (inactive); with DU-145 prostate, 80.8% (inactive) and 102% (inactive); with K-562 leukemia it was -35.8% (active) and 6.11% (active). Further, the growth with MALME-3M melanoma is 89.2% (inactive) and 110% (inactive); in the test on MDA-MB-231 breast, 103% (inactive); with SF-268 CNS it was 101% (inactive); with SF-295 CNS, 93.7% (inactive) and 118% (inactive); in the test on SF-539 CNS it was 103% (inactive) and 110% (inactive); in the test with UACC-257 melanoma, 80% (inactive) and 114% (inactive). Moreover, in the test on M14 melanoma, the growth was 98.6% (inactive) and 102% (inactive).
On to `O=C1C=CC[C@H](/C=C/c2ccccc2)O1`, for which the growth is 37.8% (inactive) and 40.7% (inactive) in the test on NCI-H23 lung; 29.8% (inactive) and -33% (active) in the test on NCI-H226 lung; 25.5% (inactive) and 4.12% (active) in the test on NCI-H322M lung; 64.7% (inactive) and -48.7% (active) with HOP-62 NSCLC; 4.39% (active) and -32.3% (active) with NCI-H460 lung; 10.3% (inactive) and -15.8% (active) in the test with HOP-92 NSCLC. Also, the growth in the test on NCI-H522 lung was 13.9% (inactive) and 47.5% (inactive); in the test with A549/ATCC NSCLC, 12.2% (inactive) and 7.95% (active); in the test on 786-0 renal it was 48.2% (inactive) and -27.8% (active); in the test with COLO 205 colon it was 57.9% (inactive) and -70.8% (active); with DU-145 prostate, -3.41% (active) and 0.622% (active); with K-562 leukemia it was 14.6% (inactive) and -20.2% (active). Moreover, the growth in the test on MALME-3M melanoma was 61.9% (inactive) and 55.5% (inactive); in the test on MDA-MB-231 breast, 55.6% (inactive) and 36.6% (inactive); with SF-268 CNS it was 7.78% (active) and 7.94% (active); in the test on SF-295 CNS it was -0.286% (active) and 0.195% (active); in the test with SF-539 CNS, 13.2% (inactive) and -60.2% (active); in the test on UACC-257 melanoma it was 47% (inactive) and 15.3% (inactive). Moreover, the growth in the test on M14 melanoma was 53.7% (inactive) and 27.8% (inactive).
For the molecule `Nc1ccccc1SC1CC(=O)N(c2ccc(I)cc2)C1=O` (stereo unspecified), the growth with NCI-H23 lung was 89.8% (inactive); in the test on NCI-H226 lung, 102% (inactive); with NCI-H322M lung, 108% (inactive); in the test on HOP-62 NSCLC it was 80.5% (inactive); with NCI-H460 lung, 92.6% (inactive); with HOP-92 NSCLC it was 100% (inactive). Besides, the growth in the test with NCI-H522 lung was 77.4% (inactive); with A549/ATCC NSCLC, 87.1% (inactive); in the test on 786-0 renal, 105% (inactive); in the test on COLO 205 colon, 95.3% (inactive); with DU-145 prostate, 92.7% (inactive); in the test with K-562 leukemia it was 82.9% (inactive). Besides, the growth was 75.6% (inactive) in the test with MALME-3M melanoma; 91% (inactive) in the test with MDA-MB-231 breast; 115% (inactive) with RXF 393 renal; 84.1% (inactive) in the test with SF-268 CNS; 93.8% (inactive) with SF-295 CNS; 89.6% (inactive) with SF-539 CNS. Moreover, the growth was 89.2% (inactive) in the test with UACC-257 melanoma and 88% (inactive) in the test with M14 melanoma.
On to `CC(=O)Oc1ccc(C(c2ccc(OC(C)=O)cc2)c2ccccn2)cc1`, for which the growth was 59.7% (inactive) and 57% (inactive) in the test with NCI-H23 lung; 89.2% (inactive) and 106% (inactive) in the test on NCI-H226 lung; 30.6% (inactive) and 64.6% (inactive) in the test on NCI-H322M lung; 87.9% (inactive) and 109% (inactive) with HOP-62 NSCLC; 105% (inactive) and 101% (inactive) in the test with NCI-H460 lung; 66.1% (inactive) and 34.1% (inactive) in the test with HOP-92 NSCLC. The growth was 91.4% (inactive) and 72.6% (inactive) in the test on NCI-H522 lung; 87% (inactive) and 13.8% (inactive) in the test on A549/ATCC NSCLC; 101% (inactive) with 786-0 renal; 24% (inactive) and 17.9% (inactive) in the test on COLO 205 colon; 96.8% (inactive) and 106% (inactive) with DU-145 prostate; 89.6% (inactive) and 99.2% (inactive) in the test with K-562 leukemia. For the same molecule, the growth was 100% (inactive) and 107% (inactive) in the test on MALME-3M melanoma; 100% (inactive) and 102% (inactive) in the test with MDA-MB-231 breast; 71.9% (inactive) and 16.1% (inactive) in the test with RXF 393 renal; 104% (inactive) and 99.3% (inactive) in the test with SF-268 CNS; 92.1% (inactive) in the test on SF-295 CNS; 100% (inactive) and 75.6% (inactive) in the test with SF-539 CNS. Further, the growth was 96.1% (inactive) and 88.3% (inactive) in the test on UACC-257 melanoma; 95.1% (inactive) and 69.3% (inactive) with M14 melanoma.
In the case of `Nc1ccc(Cl)c(S(=O)(=O)O)c1`, the growth in the test on NCI-H23 lung is 97% (inactive); in the test with NCI-H226 lung, 97.1% (inactive); in the test on NCI-H322M lung, 89.2% (inactive); with HOP-62 NSCLC it was 100% (inactive); with HOP-92 NSCLC it was 106% (inactive); with NCI-H522 lung, 99.1% (inactive). Moreover, the growth was 106% (inactive) in the test on A549/ATCC NSCLC; 104% (inactive) in the test on 786-0 renal; 111% (inactive) in the test with COLO 205 colon; 105% (inactive) with DU-145 prostate; 104% (inactive) in the test on K-562 leukemia; 112% (inactive) with MALME-3M melanoma. The growth is 111% (inactive) in the test with MDA-MB-231 breast; 95.1% (inactive) with RXF 393 renal; 102% (inactive) with SF-268 CNS; 112% (inactive) in the test on SF-295 CNS; 94.3% (inactive) in the test with SF-539 CNS; 98.8% (inactive) with UACC-257 melanoma. In the test with M14 melanoma, the growth was 98.9% (inactive).
For the molecule `CCN(CC)Cc1cc2[nH]c3c4ccc(Cl)cc4ncc3c2cc1OC`, the growth was 68.4% (inactive) with NCI-H23 lung; 84.1% (inactive) and 93.4% (inactive) in the test on NCI-H226 lung; 93.2% (inactive) and 87.2% (inactive) in the test with NCI-H322M lung; 80.7% (inactive) and 87.9% (inactive) in the test on HOP-62 NSCLC; 60.6% (inactive) and 78% (inactive) in the test on HOP-92 NSCLC; 244% (inactive) and 12.6% (inactive) in the test on NCI-H522 lung. The growth in the test on A549/ATCC NSCLC was 19.6% (inactive) and 44.1% (inactive); with 786-0 renal, 81% (inactive) and 86.3% (inactive); in the test on COLO 205 colon, -16.9% (active) and 1.13% (active); in the test on DU-145 prostate, 10.7% (inactive); in the test on K-562 leukemia it was -45.5% (active); with MALME-3M melanoma, 77.2% (inactive) and 107% (inactive). The growth in the test on MDA-MB-231 breast was -4.73% (active) and 16.6% (inactive); with RXF 393 renal, -43.2% (active) and -29.8% (active); with SF-268 CNS it was 22.9% (inactive) and 89.1% (inactive); in the test with SF-295 CNS, 102% (inactive) and 90.9% (inactive); in the test on SF-539 CNS, -73.3% (active) and -71.9% (active); in the test with UACC-257 melanoma it was 94.5% (inactive) and 104% (inactive). Besides, the growth in the test on M14 melanoma was -49.3% (active) and -42.6% (active).
